Experimental findings from PubChem BioAssay (NCATS) are described below.

Unmarked numbers belong to inactive results. Records with an inconclusive call do not appear. Activity calls are given as the source filed them. Unless noted, calls follow the shape of the dose curve; as a rule, active = well fitted curve in the direction sought with a large enough effect; inconclusive = small, poorly fitted or top-dose-only effect, or another doubt; inactive = no such curve, though single readings can be large; an effect the other way counts as inactive or inconclusive. Where only a bound is given, the exact number is not on record here.

Assay [1] addresses Lysosomal acid glucosylceramidase (Homo sapiens) (UniProt P04062). As to the kind of experiment: Glucocerebrosidase-p2 (AID 348; in the data active = potency below about 10 µM; also: potency is read from the fitted curve at half-maximal effect). Particulars: purified GBA, blue fluorogenic substrate, 40 min. The gist of the method:
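Normal human glucocerebrosidase (0.2 nM) with blue fluorogenic substrate (80 uM final) in citrate/phosphate pH 5.9 with 10mM sodium taurocholate, 0.01% tween-20; 40 min RT, NaOH/glycine stop; fluorescence Ex 365/Em 440; AC50 from a titration from 0.6 nM upwards.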

A short description of assay [2]: AP1 Signaling Pathway (AID 357; active = well fitted curve in either direction with a large enough effect, not every such curve was filed as active; also: % is scaled to controls: 0 for no effect and ±100 for the full control effect). Particulars: ME-180 AP-1-bla reporter, EGF-induced, beta-lactamase ratio, 5 h; at 7.69 µM (top of the series) unless noted. The gist of the method:
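AP-1-bla ME-180 cells with beta-lactamase reporter under AP-1 response element, stimulated with EC50 EGF; compounds titrated, 5 hours at 37 degrees Celsius. CCF4 read at 460/530 nm ratio; positive and negative modulators judged by AC50.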

Assay [3] deals with Cytochrome P450 1A2 (Homo sapiens) (UniProt P05177). Description: p450-cyp1a2 (AID 410; calls by dose curve; also: potency is read from the fitted curve at half-maximal effect). Particulars: recombinant CYP1A2, luciferin-ME demethylation, luminescence; series mostly up to 57 µM. In outline:
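20nM CYP1A2, 100uM Luciferin-ME (=Km), 100mM KPO4; cpd 10 min RT; +NADPH regen, 60 min RT; stop/detect 20 min; luminescence. Normalized to furafylline 57 uM = full inhibition.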

Assay [4] can be described thus: NFAT Signaling Pathway (AID 444; active = well fitted curve in either direction with a large enough effect, not every such curve was filed as active;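 also: carbachol stimulus at about its EC50 of 1 µM final; % is scaled to controls: 0 for no effect and ±100 for the full control effect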). Particulars: Jurkat NFAT-bla M1, carbachol, beta-lactamase ratio, 5 h; at 7.69 µM (top of the series) unless noted. In outline:
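Jurkat cells carrying an NFAT-driven β-lactamase reporter and co-transfected muscarinic M1 receptor were treated with compound plus carbachol (1 uM final, an EC50 level) for 5 h at 37 °C. CCF4 loading followed for 1 h at RT; 460/530 nm ratio gave %activity.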

Assay [5] can be described thus: Stat Signaling Pathway (AID 446; active = well fitted curve in either direction with a large enough effect, not every such curve was filed as active;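 also: ME-180 cervical cancer cells given 40 pM IL-6 alongside compound; SIE-controlled beta-lactamase reporter measured as 460/530 nm FRET emission ratio; % is scaled to controls: 0 for no effect and ±100 for the full control effect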). Particulars: ME-180 SIE beta-lactamase reporter, IL-6 stimulated, 5 h; at 7.69 µM (top of the series) unless noted. The gist of the method:
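Emission at 460 and 530 nm (excitation 405 nm) reports SIE-controlled beta-lactamase in ME-180 cells. Cells received compound with 40 pM IL-6 for 5 hrs at 37 C; data scaled between 300 pM IL-6 and 125 nM JAK-inhibitor controls.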

The target of assay [6] is Glucocorticoid receptor (Homo sapiens) (UniProt P04150). As to the kind of experiment: GR-GFP Redistribution (AID 450;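 active = compounds whose dose series gives a full or clear partial fitted curve of increased nuclear translocation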; also: potency is read from the fitted curve at half-maximal effect). Particulars: U2OS GR-GFP nuclear translocation, laser cytometry, 2 h.
For assay [7] the target is unchanged. As to the kind of experiment: GR-EFC Redistribution (AID 451; calls by dose curve; also: potency is read from the fitted curve at half-maximal effect). The note with it: CHO-K1 GR-EFC translocation, beta-gal luminescence, 2 h. The gist of the method:
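CHO-K1 cells stably expressing nuclear-localized β-gal enzyme acceptor and GR fused C-terminally to the enzyme donor fragment; ligand-driven nuclear translocation restores β-gal by complementation. Compounds titrated up to 46 uM final, 2 h at 37 °C; luminescence read.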

Assay [8] addresses Mitogen-activated protein kinase 10 (Mus musculus) (UniProt Q61831). Description: JNK3 AlphaScreen Assay (AID 530; active = well fitted curve in either direction with a large enough effect, not every such curve was filed as active;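 also: kinase came from lysate of stimulated human HepG2 cells; % is scaled to controls: 0 for no effect and ±100 for the full control effect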). The note with it: JNK3 lysate, c-Jun phosphorylation; series mostly up to 57.1 µM. The gist of the method: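 Biotinylated GST-cJun(1-79) served as substrate for JNK3 in HepG2 lysates stimulated with IL-1beta and TNF-alpha. ATP was 10 uM final, pH 7.6. Ser73 phosphorylation was quantified by AlphaScreen (680 nm excitation).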

Assay [9] addresses Cytochrome P450 3A4 (Homo sapiens) (UniProt P08684). As to the kind of experiment: qHTS Assay for Activators of Cytochrome P450 3A4 (AID 885). Also: nearly all actives have a fitted effect of over 65% in size. Particulars: recombinant CYP3A4, Luciferin-PPXE luminescence, 60 min; series mostly up to 57.1 µM. The gist of the method: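 Activators are scored by enhanced luminescence from CYP3A4 conversion of luciferin-PPXE (25uM, equal to KM) to luciferin, after 60 min at RT with an NADPH-regenerating system.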

Assay [10] has as its target Dual specificity protein kinase CLK4 (Homo sapiens) (UniProt Q9HAZ1). As to the kind of experiment: qHTS Assay for Inhibitors of CDC-like Kinase 4 (ADP-FP Assay) (AID 1795).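 Also: recombinant human CLK4 phosphorylating RS repeat peptide at 1 µM ATP; % is scaled to controls: 0 for no effect and ±100 for the full control effect; nearly all actives have a fitted effect of over 60% in size.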 The note with it: Transcreener ADP fluorescence polarization; series mostly up to 50 µM. The gist of the method: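 FP readout: Orange Transcreener ADP2 tracer (4 nM) plus ADP antibody, read after 30 min at room temperature. Kinase step: 6.25 nM Clk4, 100 uM RS peptide, 1 uM ATP, pH 7.5, 1 h.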

In assay [11] the target is Ubiquitin carboxyl-terminal hydrolase 1 (Homo sapiens) (UniProt O94782). Description: Inhibitors of USP1/UAF1: Pilot qHTS (AID 504865). Also: nearly all actives have a fitted effect of over 35% in size. Also: potency is read from the fitted curve at half-maximal effect. Particulars: purified USP1/UAF1, Ub-rhodamine cleavage fluorescence; series mostly up to 54.9 µM. The gist of the method:
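1nM USP1/UAF1 + cpd, 15 min RT; start w/ Ub-Rho 150nM final; kinetic FL 480/540 nm, 6 reads q60 s. Buffer 50mM HEPES pH 7.8, 0.5mM EDTA, 1mM TCEP, 0.01% Tween-20, 0.1 mg/ml BSA.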

A short description of assay [12]: Primary qHTS for small molecule stabilizers of the endoplasmic reticulum resident proteome: Secreted ER Calcium Modulated Protein (SERCaMP) assay (AID 1508630). Also: % is scaled to controls: 0 for no effect and ±100 for the full control effect. The note with it: SH-SY5Y GLuc-SERCaMP (Gaussia luciferase released on ER calcium loss) secretion, thapsigargin, luminescence; series mostly up to 38.4 µM. In outline: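 The SH-SY5Y reporter protocol was run at 3 concentrations up to 38.3 uM (primary) or 11 concentrations (follow-up): 16 h compound, 100 nM thapsigargin for 4 h, then extracellular luciferase luminescence.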

The target of assay [13] is 3',5'-cyclic-AMP phosphodiesterase 4B (Homo sapiens) (UniProt Q07343). Description: qHTS Assay for Inhibitors of PDE-IV (AID 607; active = well fitted activation curve with a large enough effect in the main read-out, with a control signal flat, not every such curve was filed as active; also: % of control where 0% means no effect). Particulars: HEK293 ACTOne CNG channel cells, membrane potential fluorescence; series mostly up to 22.9 µM. In outline: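 The readout is membrane depolarisation from a cAMP-sensing CNG channel, detected with a potential dye at ex 535/em 590. Cells were HEK293-derived (endogenous PDE-IV) at 1000 cells/well, titrated up to 22.9 uM final.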

Assay [14] has as its target Cytochrome P450 3A4 (Homo sapiens) (UniProt P08684). Description: qHTS Assay for Inhibitors and Substrates of Cytochrome P450 3A4 (AID 884). Also: potency is read from the fitted curve at half-maximal effect; nearly all actives have a fitted effect of over 50% in size. The note with it: recombinant CYP3A4, Luciferin-PPXE luminescence; series mostly up to 57.1 µM. In outline: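 Luminescent readout of luciferin produced by CYP3A4 (20 nM) dealkylation of Luciferin-PPXE, 25 uM (its KM). NADPH-driven reaction ran 60 min at RT after 10 min compound preincubation; data scaled to 57 uM ketoconazole as 100% inhibition.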

In assay [15] the target is Cytochrome P450 2D6 (Homo sapiens) (UniProt P10635). Description: qHTS Assay for Inhibitors and Substrates of Cytochrome P450 2D6 (AID 891). Also: potency is read from the fitted curve at half-maximal effect; nearly all actives have a fitted effect of over 60% in size. Particulars: recombinant CYP2D6, luciferin-ME EGE luminescence; series mostly up to 57.1 µM. The gist of the method:
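Luminescent read-out of luciferin formed by 5 nM human CYP2D6 demethylating 30 uM Luciferin-ME EGE (Km level) over 60 min at room temperature after NADPH regeneration addition. Data normalized to full inhibition by 1.43 uM quinidine.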

In assay [16] the target is Cytochrome P450 2C19 (Homo sapiens) (UniProt P33261). As to the kind of experiment: qHTS Assay for Inhibitors and Substrates of Cytochrome P450 2C19 (AID 899). Also: potency is read from the fitted curve at half-maximal effect; nearly all actives have a fitted effect of over 60% in size. Particulars: recombinant CYP2C19, luciferin-H EGE luminescence; series mostly up to 57.1 µM. In outline: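 Human CYP2C19 (5nM) with Luciferin-H EGE at 10uM (its KM) in 50mM KPO4 was preincubated with compound for 10 min at 37C. NADPH regeneration started a 60 min 37C reaction. Luciferin was read by luminescence, normalized to 57uM ketoconazole.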

Assay [17] is described as follows: qHTS Assay for Identification of Small Molecule Agonists for Hypoxia Response Element Signaling Pathway (AID 914; active = well fitted activation curve with a large enough effect in the signal ratio, with a control signal flat, not every such curve was filed as active; the % refers to the signal ratio; also: % of control where 0% means no effect). Particulars: ME-180 (cervical carcinoma) HRE-bla reporter, beta-lactamase ratio, CoCl2, 17 h; activation: active compounds read high. The gist of the method: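 Read-out: CCF4 FRET ratio of 460nm to 530nm emission (excitation 405nm) after 2.5 hours at room temperature, taken from HRE-bla ME-180 cells that had been exposed to compound and EC50 CoCl2 for 17 hours.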

Assay [18] has as its target Cytochrome P450 2C9 (Homo sapiens) (UniProt P11712). Description: qHTS Assay for Inhibitors and Substrates of Cytochrome P450 2C9 (AID 883). Also: potency is read from the fitted curve at half-maximal effect; nearly all actives have a fitted effect of over 60% in size. Particulars: recombinant CYP2C9, luciferin-H luminescence, 60 min; series mostly up to 57.1 µM. The gist of the method:
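Human CYP2C9 (10nM) hydroxylated Luciferin-H (100uM, at its KM) to luciferin in 25mM KPO4. Compound was preincubated 10 min at 37C, then NADPH regeneration started a 60 min reaction at 37C. Luminescence was read after detection reagent, normalized to 57uM sulphaphenazole.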

Chain of Lysosomal acid glucosylceramidase (Homo sapiens) (P04062 whole entry, looked up): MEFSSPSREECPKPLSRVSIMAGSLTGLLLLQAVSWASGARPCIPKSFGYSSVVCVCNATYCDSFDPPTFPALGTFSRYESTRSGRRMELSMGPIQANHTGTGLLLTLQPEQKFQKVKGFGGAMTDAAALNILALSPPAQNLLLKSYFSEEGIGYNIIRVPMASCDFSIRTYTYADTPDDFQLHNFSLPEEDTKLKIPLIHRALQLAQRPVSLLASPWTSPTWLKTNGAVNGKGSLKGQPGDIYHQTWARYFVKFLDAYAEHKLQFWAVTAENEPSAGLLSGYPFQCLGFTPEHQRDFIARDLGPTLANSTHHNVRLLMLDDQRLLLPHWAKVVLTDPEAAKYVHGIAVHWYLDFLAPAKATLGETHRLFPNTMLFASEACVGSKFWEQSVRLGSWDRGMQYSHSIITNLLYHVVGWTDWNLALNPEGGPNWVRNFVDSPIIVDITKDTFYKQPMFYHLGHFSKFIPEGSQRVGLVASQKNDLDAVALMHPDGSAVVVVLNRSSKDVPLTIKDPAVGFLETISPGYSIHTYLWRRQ
Chain of 3',5'-cyclic-AMP phosphodiesterase 4B (Homo sapiens) (Q07343 whole entry, looked up): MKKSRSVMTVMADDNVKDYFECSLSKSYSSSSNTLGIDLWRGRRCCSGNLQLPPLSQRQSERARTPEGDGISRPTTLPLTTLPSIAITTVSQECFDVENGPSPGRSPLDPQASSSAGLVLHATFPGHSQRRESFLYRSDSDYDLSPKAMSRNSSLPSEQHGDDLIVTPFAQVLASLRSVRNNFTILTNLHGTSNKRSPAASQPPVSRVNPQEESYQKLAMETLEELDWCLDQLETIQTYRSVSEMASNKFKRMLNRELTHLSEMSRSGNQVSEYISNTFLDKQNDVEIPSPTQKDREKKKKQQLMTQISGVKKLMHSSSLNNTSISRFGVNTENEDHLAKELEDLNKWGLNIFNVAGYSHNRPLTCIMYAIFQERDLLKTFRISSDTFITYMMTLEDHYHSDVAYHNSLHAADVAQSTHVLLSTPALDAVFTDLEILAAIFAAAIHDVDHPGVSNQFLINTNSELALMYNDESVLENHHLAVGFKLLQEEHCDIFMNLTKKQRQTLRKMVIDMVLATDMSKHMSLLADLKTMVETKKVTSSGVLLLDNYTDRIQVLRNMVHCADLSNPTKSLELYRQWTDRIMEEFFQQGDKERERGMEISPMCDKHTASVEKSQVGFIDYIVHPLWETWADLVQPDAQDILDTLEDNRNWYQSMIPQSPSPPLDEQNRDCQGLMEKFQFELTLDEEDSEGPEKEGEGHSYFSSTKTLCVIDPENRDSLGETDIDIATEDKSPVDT
Chain of Glucocorticoid receptor (Homo sapiens) (P04150 whole entry, looked up): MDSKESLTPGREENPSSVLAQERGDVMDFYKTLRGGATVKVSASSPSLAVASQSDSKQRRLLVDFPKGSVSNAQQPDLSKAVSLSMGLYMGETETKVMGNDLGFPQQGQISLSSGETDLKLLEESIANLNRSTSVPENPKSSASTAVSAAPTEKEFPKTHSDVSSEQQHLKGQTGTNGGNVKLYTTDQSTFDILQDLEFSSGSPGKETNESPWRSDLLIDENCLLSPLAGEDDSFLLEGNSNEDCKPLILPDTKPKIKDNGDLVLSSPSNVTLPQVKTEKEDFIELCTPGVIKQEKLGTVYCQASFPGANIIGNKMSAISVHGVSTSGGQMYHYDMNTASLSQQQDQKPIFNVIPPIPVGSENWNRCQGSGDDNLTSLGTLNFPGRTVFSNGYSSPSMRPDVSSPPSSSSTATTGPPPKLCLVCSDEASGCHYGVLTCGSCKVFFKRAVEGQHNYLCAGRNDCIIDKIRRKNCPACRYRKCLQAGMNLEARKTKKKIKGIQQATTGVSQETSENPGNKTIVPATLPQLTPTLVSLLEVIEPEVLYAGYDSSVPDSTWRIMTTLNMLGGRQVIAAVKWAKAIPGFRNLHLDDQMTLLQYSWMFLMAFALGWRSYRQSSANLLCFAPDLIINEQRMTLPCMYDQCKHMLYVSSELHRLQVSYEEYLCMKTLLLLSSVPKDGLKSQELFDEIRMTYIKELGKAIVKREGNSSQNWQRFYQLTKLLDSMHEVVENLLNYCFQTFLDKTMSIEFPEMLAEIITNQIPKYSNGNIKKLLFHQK
Chain of Ubiquitin carboxyl-terminal hydrolase 1 (Homo sapiens) (O94782 whole entry, looked up): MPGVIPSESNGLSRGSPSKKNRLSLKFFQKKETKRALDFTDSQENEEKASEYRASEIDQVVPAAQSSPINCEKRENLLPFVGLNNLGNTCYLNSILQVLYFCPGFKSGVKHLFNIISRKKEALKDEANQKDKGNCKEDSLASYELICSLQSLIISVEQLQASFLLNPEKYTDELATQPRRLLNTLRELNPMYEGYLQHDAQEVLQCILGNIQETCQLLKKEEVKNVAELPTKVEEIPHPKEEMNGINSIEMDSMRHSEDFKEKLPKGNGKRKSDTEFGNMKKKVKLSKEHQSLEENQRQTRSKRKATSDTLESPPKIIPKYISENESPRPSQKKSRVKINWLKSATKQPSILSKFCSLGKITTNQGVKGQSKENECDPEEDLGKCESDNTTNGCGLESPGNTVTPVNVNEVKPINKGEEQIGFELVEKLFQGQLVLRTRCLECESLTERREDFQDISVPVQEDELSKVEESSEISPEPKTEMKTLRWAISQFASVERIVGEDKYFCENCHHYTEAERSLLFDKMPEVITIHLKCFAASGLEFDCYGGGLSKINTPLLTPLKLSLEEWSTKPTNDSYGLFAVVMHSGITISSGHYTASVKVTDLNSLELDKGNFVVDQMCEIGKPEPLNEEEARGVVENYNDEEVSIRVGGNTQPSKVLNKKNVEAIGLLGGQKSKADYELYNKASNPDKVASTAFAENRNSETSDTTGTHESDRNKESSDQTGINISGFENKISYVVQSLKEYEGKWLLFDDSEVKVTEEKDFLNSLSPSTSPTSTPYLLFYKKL
Chain of Cytochrome P450 1A2 (Homo sapiens) (P05177 whole entry, looked up): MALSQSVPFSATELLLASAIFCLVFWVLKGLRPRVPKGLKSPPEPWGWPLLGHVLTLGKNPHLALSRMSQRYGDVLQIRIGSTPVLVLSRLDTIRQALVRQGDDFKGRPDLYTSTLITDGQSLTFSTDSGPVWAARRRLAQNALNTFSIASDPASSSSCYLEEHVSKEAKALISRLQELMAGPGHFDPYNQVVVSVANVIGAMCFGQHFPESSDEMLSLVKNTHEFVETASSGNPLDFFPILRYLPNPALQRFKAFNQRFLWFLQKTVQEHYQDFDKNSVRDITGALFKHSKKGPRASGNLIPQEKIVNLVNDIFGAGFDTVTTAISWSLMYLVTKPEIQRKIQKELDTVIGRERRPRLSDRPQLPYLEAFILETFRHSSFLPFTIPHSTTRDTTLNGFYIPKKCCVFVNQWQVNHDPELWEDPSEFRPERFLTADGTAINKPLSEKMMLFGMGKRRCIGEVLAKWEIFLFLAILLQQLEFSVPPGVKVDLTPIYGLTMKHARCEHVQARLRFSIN
Chain of Cytochrome P450 2C19 (Homo sapiens) (P33261 whole entry, looked up): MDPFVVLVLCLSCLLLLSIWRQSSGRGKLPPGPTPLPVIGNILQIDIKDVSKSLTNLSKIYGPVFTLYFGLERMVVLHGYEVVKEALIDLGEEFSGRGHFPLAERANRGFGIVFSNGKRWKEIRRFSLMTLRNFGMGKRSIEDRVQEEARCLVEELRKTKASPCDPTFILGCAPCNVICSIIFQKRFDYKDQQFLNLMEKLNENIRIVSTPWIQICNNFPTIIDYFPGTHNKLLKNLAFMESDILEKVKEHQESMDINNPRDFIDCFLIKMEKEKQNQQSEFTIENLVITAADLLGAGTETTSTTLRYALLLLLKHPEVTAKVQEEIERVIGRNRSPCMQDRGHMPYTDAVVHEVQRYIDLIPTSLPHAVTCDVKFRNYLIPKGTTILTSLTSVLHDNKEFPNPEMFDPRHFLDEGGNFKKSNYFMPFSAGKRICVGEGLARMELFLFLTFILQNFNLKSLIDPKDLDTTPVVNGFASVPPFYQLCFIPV
Chain of Dual specificity protein kinase CLK4 (Homo sapiens) (Q9HAZ1 whole entry, looked up): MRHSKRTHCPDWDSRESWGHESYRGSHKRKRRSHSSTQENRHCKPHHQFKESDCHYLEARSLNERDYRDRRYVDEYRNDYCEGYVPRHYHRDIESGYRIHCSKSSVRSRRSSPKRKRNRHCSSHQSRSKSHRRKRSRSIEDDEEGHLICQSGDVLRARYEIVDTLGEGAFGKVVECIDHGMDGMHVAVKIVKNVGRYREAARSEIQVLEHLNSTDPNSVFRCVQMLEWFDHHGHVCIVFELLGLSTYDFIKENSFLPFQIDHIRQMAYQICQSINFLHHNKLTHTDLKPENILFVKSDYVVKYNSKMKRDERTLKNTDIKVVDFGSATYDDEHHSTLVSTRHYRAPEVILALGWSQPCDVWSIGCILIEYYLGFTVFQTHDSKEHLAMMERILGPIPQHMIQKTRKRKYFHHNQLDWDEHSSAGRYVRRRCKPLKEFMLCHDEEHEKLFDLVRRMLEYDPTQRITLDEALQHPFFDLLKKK
Chain of Cytochrome P450 3A4 (Homo sapiens) (P08684 whole entry, looked up): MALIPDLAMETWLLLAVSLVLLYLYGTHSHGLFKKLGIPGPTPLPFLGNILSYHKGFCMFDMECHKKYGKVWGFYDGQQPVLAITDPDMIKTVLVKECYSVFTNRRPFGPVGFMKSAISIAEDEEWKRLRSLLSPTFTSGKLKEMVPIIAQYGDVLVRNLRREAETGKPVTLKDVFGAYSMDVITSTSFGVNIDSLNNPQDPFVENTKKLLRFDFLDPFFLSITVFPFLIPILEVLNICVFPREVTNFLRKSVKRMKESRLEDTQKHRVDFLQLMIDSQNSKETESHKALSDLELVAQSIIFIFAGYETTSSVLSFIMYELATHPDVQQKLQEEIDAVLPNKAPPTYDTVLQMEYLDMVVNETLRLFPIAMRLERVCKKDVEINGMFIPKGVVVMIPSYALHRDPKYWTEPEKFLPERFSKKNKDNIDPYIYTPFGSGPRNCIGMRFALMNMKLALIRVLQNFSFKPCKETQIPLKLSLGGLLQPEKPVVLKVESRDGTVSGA

Regarding `c1ccc(CNc2nc(-c3ccoc3)nc3ccccc23)cc1`, the Potency in assay [1] was greater than 2.29 µM; in [3], 0.631 µM (active); in assay [6], greater than 46 µM; in assay [7], greater than 46 µM. Further, the figures for the activity change, negative = inhibition in assay [2] and in assay [4] were -9.34% and -7.24%, respectively. The activity, negative = inhibition in [5] is 12.7%. Moreover, the Potency entry in assay [8], in [9], in [10] and in [11] was “inactive” in each case. Moreover, in assay [12], the result was inactive.

In the case of `COc1ccc2[nH]cc(CCNc3ccnc(-c4ccc5c(c4)OCO5)n3)c2c1`, the Potency was 7.76 µM (active) in assay [1]; 0.631 µM (active) in assay [3]; greater than 46 µM in [6]; greater than 46 µM in assay [7]; 2.51 µM (active) in [14]; 7.94 µM (active) in assay [15]. In [16], the Potency was 0.631 µM (active). In addition, the activity change, negative = inhibition was -11.1% in assay [2] and -4.51% in [4]. Moreover, in assay [5], the activity, negative = inhibition was -13.4%. Besides, the Potency result in assay [8], in assay [13], in assay [9], in assay [10] and in [11] was “inactive” in each case. In assay [12], the result was inactive.

On to `c1cncc(CNc2cc(-c3ccoc3)ncn2)c1`, for which the Potency is greater than 11.4 µM in [1], 3.16 µM (active) in assay [3], greater than 46 µM in assay [6] and greater than 46 µM in assay [7]. Also, the values for the activity change, negative = inhibition in assay [2] and in [4] were 0.0422% and -10.4%, respectively. Besides, the activity, negative = inhibition in [5] was 11.8%. Moreover, the Potency entry in assay [8], in [13], in assay [9], in assay [10] and in assay [11] was “inactive” each time. In addition, in assay [17], the activation is 0.531%. The result in assay [12] was inactive.

With `Cc1noc(C)c1-c1nccc(NCc2ccccc2)n1`, the Potency is greater than 2.29 µM in assay [1]; 0.794 µM (active) in [3]; greater than 46 µM in assay [6]; greater than 46 µM in [7]; 5.01 µM (active) in [14]; 25.1 µM (active) in [11]. For the same molecule, the activity change, negative = inhibition in assay [2] was 0.193%; in [4] it was -7.38%. Moreover, the activity, negative = inhibition in assay [5] was -0.39%. The Potency entry in assay [8], in [13], in [9] and in [10] was “inactive” each time. Also, in assay [12], the result was inactive.

Regarding `COc1cccc(-c2cncnc2NCc2cccs2)c1`, the Potency was greater than 11.4 µM in assay [1]; 1.26 µM (active) in [3]; greater than 46 µM in assay [6]; greater than 46 µM in [7]; 0.398 µM (active) in [18]; 1.58 µM (active) in assay [14]. Further, the Potency in assay [16] is 0.631 µM (active). Also, the activity change, negative = inhibition was -25% in assay [2] and 9.12% in assay [4]. The activity, negative = inhibition in [5] was -6.14%. Moreover, the Potency entry in [8], in [9], in [10] and in assay [11] was “inactive” in each case. Besides, the result in assay [12] was inactive.

On to `COc1cccc(-c2cncnc2NCc2cccnc2)c1`, for which the Potency was greater than 11.4 µM in assay [1]; 0.794 µM (active) in [3]; greater than 46 µM in assay [6]; greater than 46 µM in assay [7]; 1.26 µM (active) in [14]; 0.316 µM (active) in [16]. Besides, the figures for the activity change, negative = inhibition in assay [2] and in assay [4] were -6.26% and -6.72%, respectively. In addition, the activity, negative = inhibition in [5] is 3.03%. Further, the Potency result in assay [8], in assay [13], in assay [9], in assay [10] and in [11] was “inactive” in each case. Also, the outcome in assay [12] was inactive.
